Laboratory results from publication PMC9911399, “Two distinct binding modes provide the RNA-binding protein RbFox with extraordinary sequence specificity”.
Substitutions are numbered along the chain they refer to; changes in the protein carry UniProt numbers. In all, about 16,000 sequences were measured (“ka relative to ugcaugu”: median about 0.0091, highest 2% from about 0.032 on). Many of the other results were omitted from the sample, so the highest values are more common in it than they were.

T1: RBFOX1 RRM (Homo sapiens, UniProt Q9NWB1 109-208)
T1 sequence: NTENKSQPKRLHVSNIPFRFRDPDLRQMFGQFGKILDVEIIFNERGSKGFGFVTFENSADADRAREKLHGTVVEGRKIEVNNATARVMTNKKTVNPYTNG

B1: GCGUGUG (DNA:RNA)
RNA: GGGAGACCGGAAUUCAGAUUGUCCGCGUGUGUUAAAUCCCGUCGUAGCCACCA
DNA 1: CAATCTGAATTCCGGTCTCCC
DNA 2: TGGTGGCTACGACGGGATT
B2: UCUAACG (DNA:RNA)
RNA: B1 RNA with G25U, G27U, U28A, G29A, U30C
DNA 1: CAATCTGAATTCCGGTCTCCC
DNA 2: TGGTGGCTACGACGGGATT
B3: UCCCUGA (DNA:RNA)
RNA: B1 RNA with G25U, G27C, U28C, G29U, U30G, G31A
DNA 1: CAATCTGAATTCCGGTCTCCC
DNA 2: TGGTGGCTACGACGGGATT
B4: UCAAAGA (DNA:RNA)
RNA: B1 RNA with G25U, G27A, U28A, G29A, U30G, G31A
DNA 1: CAATCTGAATTCCGGTCTCCC
DNA 2: TGGTGGCTACGACGGGATT
B5: UGCAGCC (DNA:RNA)
RNA: B1 RNA with G25U, C26G, G27C, U28A, U30C, G31C
DNA 1: CAATCTGAATTCCGGTCTCCC
DNA 2: TGGTGGCTACGACGGGATT
B6: CGUUGGA (DNA:RNA)
RNA: B1 RNA with G25C, C26G, G27U, U30G, G31A
DNA 1: CAATCTGAATTCCGGTCTCCC
DNA 2: TGGTGGCTACGACGGGATT
B7: GGACCUA (DNA:RNA)
RNA: B1 RNA with C26G, G27A, U28C, G29C, G31A
DNA 1: CAATCTGAATTCCGGTCTCCC
DNA 2: TGGTGGCTACGACGGGATT
B8: GGGGGUC (DNA:RNA)
RNA: B1 RNA with C26G, U28G, G31C
DNA 1: CAATCTGAATTCCGGTCTCCC
DNA 2: TGGTGGCTACGACGGGATT
B9: GGGUCUU (DNA:RNA)
RNA: B1 RNA with C26G, G29C, G31U
DNA 1: CAATCTGAATTCCGGTCTCCC
DNA 2: TGGTGGCTACGACGGGATT
B10: CGGGUCU (DNA:RNA)
RNA: B1 RNA with G25C, C26G, U28G, G29U, U30C, G31U
DNA 1: CAATCTGAATTCCGGTCTCCC
DNA 2: TGGTGGCTACGACGGGATT
B11: CCGGGUC (DNA:RNA)
RNA: B1 RNA with G25C, U28G, G31C
DNA 1: CAATCTGAATTCCGGTCTCCC
DNA 2: TGGTGGCTACGACGGGATT
B12: GGGGUCU (DNA:RNA)
RNA: B1 RNA with C26G, U28G, G29U, U30C, G31U
DNA 1: CAATCTGAATTCCGGTCTCCC
DNA 2: TGGTGGCTACGACGGGATT
B13: CGGGGUC (DNA:RNA)
RNA: B1 RNA with G25C, C26G, U28G, G31C
DNA 1: CAATCTGAATTCCGGTCTCCC
DNA 2: TGGTGGCTACGACGGGATT
B14: UACCUCU (DNA:RNA)
RNA: GGGAGACCGGAAUUCAGAUUGUCCUACCUCUUUAAAUCCCGUCGUAGCCACCA
DNA 1: CAATCTGAATTCCGGTCTCCC
DNA 2: TGGTGGCTACGACGGGATT
B15: CUGGGAG (DNA:RNA)
RNA: B1 RNA with G25C, C26U, U28G, U30A
DNA 1: CAATCTGAATTCCGGTCTCCC
DNA 2: TGGTGGCTACGACGGGATT
B16: GUUAGAA (DNA:RNA)
RNA: B1 RNA with C26U, G27U, U28A, U30A, G31A
DNA 1: CAATCTGAATTCCGGTCTCCC
DNA 2: TGGTGGCTACGACGGGATT
B17: AGUGUCU (DNA:RNA)
RNA: B14 RNA with U25A, A26G, C27U, C28G
DNA 1: CAATCTGAATTCCGGTCTCCC
DNA 2: TGGTGGCTACGACGGGATT
B18: AGAUAUU (DNA:RNA)
RNA: B1 RNA with G25A, C26G, G27A, G29A, G31U
DNA 1: CAATCTGAATTCCGGTCTCCC
DNA 2: TGGTGGCTACGACGGGATT
B19: AGUGGUA (DNA:RNA)
RNA: B1 RNA with G25A, C26G, G27U, U28G, G31A
DNA 1: CAATCTGAATTCCGGTCTCCC
DNA 2: TGGTGGCTACGACGGGATT
B20: GGGGCAA (DNA:RNA)
RNA: B1 RNA with C26G, U28G, G29C, U30A, G31A
DNA 1: CAATCTGAATTCCGGTCTCCC
DNA 2: TGGTGGCTACGACGGGATT
B21: GGGCAAA (DNA:RNA)
RNA: B1 RNA with C26G, U28C, G29A, U30A, G31A
DNA 1: CAATCTGAATTCCGGTCTCCC
DNA 2: TGGTGGCTACGACGGGATT
B22: CGGGCAG (DNA:RNA)
RNA: B1 RNA with G25C, C26G, U28G, G29C, U30A
DNA 1: CAATCTGAATTCCGGTCTCCC
DNA 2: TGGTGGCTACGACGGGATT
B23: GGGCAGU (DNA:RNA)
RNA: B1 RNA with C26G, U28C, G29A, U30G, G31U
DNA 1: CAATCTGAATTCCGGTCTCCC
DNA 2: TGGTGGCTACGACGGGATT
B24: GGGGCAG (DNA:RNA)
RNA: B1 RNA with C26G, U28G, G29C, U30A
DNA 1: CAATCTGAATTCCGGTCTCCC
DNA 2: TGGTGGCTACGACGGGATT
B25: CGGGCAA (DNA:RNA)
RNA: B1 RNA with G25C, C26G, U28G, G29C, U30A, G31A
DNA 1: CAATCTGAATTCCGGTCTCCC
DNA 2: TGGTGGCTACGACGGGATT

These binders were tested against T1, RBFOX1 RRM (assay: EMSA; HiTS-Eq, 1 nM pool, 10 min; buffer printed only for the single-RNA assays: 10 mM Tris pH 7.5, 150 mM NaCl, 3.4 mM EDTA, 0.001% NP-40, 30 C). Details: tags: His6 N-terminal (pET28a); label: 5' 32P.
Outline: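 Purified RbFox RRM, wild type or mutant, was incubated for 10 min in 50 µL with 1 nM of a 5′-radiolabelled RNA pool carrying 7 randomized nucleotides, whose flanks were annealed to DNA oligonucleotides, over a series of increasing protein concentrations. Unbound RNA was resolved on 8% native PAGE, cut out, reverse-transcribed, barcoded by PCR and sequenced on an Illumina HiSeq 2500. Relative association constants were derived from changes in read counts for each RNA species versus the control reaction and normalised to the cognate motif.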

| Binder | binding signal |
| --- | --- |
| B1 | 0.0222 KA relative to UGCAUGU |
| B2 | 0.00601 KA relative to UGCAUGU |
| B3 | 0.00782 KA relative to UGCAUGU |
| B4 | 0.00287 KA relative to UGCAUGU |
| B5 | 0.0108 KA relative to UGCAUGU |
| B6 | 0.00714 KA relative to UGCAUGU |
| B7 | 0.0035 KA relative to UGCAUGU |
| B8 | 0.0306 KA relative to UGCAUGU |
| B9 | 0.00918 KA relative to UGCAUGU |
| B10 | 0.0296 KA relative to UGCAUGU |
| B11 | 0.0244 KA relative to UGCAUGU |
| B12 | 0.0436 KA relative to UGCAUGU |
| B13 | 0.0407 KA relative to UGCAUGU |
| B14 | 0.00134 KA relative to UGCAUGU |
| B15 | 0.0142 KA relative to UGCAUGU |
| B16 | 0.0142 KA relative to UGCAUGU |
| B17 | 0.0109 KA relative to UGCAUGU |
| B18 | 0.00865 KA relative to UGCAUGU |
| B19 | 0.0144 KA relative to UGCAUGU |
| B20 | 0.032 KA relative to UGCAUGU |
| B21 | 0.0043 KA relative to UGCAUGU |
| B22 | 0.0252 KA relative to UGCAUGU |
| B23 | 0.0161 KA relative to UGCAUGU |
| B24 | 0.0491 KA relative to UGCAUGU |
| B25 | 0.0227 KA relative to UGCAUGU |
